# Test results from PubChem BioAssay AID1745849 (National Center for Advancing Translational Sciences (NCATS), 2022).
# About 320 (15%) of roughly 2,100 compounds were called active. Not shown: some 52% with an inconclusive outcome. The call rests on the fitted dose curve; in most records, active means well fitted cell-killing curve with a large enough effect; inconclusive means small, poorly fitted or top-dose-only effect, or effect the other way; inactive means flat fitted curve, though single readings scatter. The list shows a part of the results. Entries that show only a call come without a potency.
# Assay: Viability Counterscreen for CMV-Luciferase Assay of Inhibitors of ATXN expression; further: nearly all actives have a fitted effect of over 55% in size
# Details: HEK-293 CMV-luciferase cells viability, protease fluorescence, 24 h
# Outline: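 Luminescence read-out: SteadyGlo added, 5 min RT, measured in CMV-luciferase HEK-293 cells after 24 hr compound treatment (several concentrations). Viability counterscreen: 25 uM Gly-Phe-7-amino-4-trifluoromethylcoumarin, 30 min at 37 degree C, fluorescence ex 405/em 540 nm.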
# Potency means the concentration at half of the fitted maximal effect.
row,SMILES,Potency
1,Cc1nc(SC2CC(=O)N(c3ccccc3)C2=O)n[nH]1 (stereo unspecified),inactive
2,S=C(Nc1cc(Cl)ccc1Oc1ccccc1)N1CCN(c2ccccn2)CC1,25.1 µM (active)
3,COc1ccc2c(Cl)c(C(=O)NN)sc2c1,inactive
4,O=C(N/N=C/c1cc([N+](=O)[O-])ccc1O)c1cc(-c2ccccc2)nc2ccccc12,2.51 µM (active)
5,O=C(Nc1ccc(NC(=O)c2cccs2)cc1)c1ccc2c(c1)OCO2,inactive
6,CCN(CC)CCNC(=O)CCc1c(C)nc2c(c(C)nn2-c2ccc(C)cc2)c1C,3.55 µM (active)
7,CC(C)COc1cccc(C(=O)N(CC(=O)Nc2ccccc2C(F)(F)F)Cc2ccco2)c1,inactive
8,COc1cccc(OC)c1C(=O)OCC(=O)NC(=O)NCc1ccccc1,inactive
9,FC(F)(F)c1ccc(N2CCN(c3cc(-c4ccccc4)nc4ncnn34)CC2)nc1,inactive
10,COC(=O)c1ccc(N2CCOCC2)c(NC(=O)Nc2cccc(OC)c2)c1,inactive
11,CNc1ccc(Br)cc(C(=O)/C=C/c2ccc3c(c2)OCO3)c1=O,inactive
12,COc1ccc(NS(=O)(=O)c2ccc(NC(=O)c3ccc(CN4CCOCC4)cc3)cc2)cc1,inactive
13,C/C(=N\NC(=O)c1cc(-c2cccnc2)nc2ccccc12)c1ccc(O)cc1O,inactive
14,OCCN1CCN(Cc2cc(Cl)c3cccnc3c2O)CC1,inactive
15,Cc1noc2ncnc(N3CCN(c4cccc(Cl)c4)CC3)c12,inactive
16,CCc1ccc(-c2nc(CS(=O)CC(=O)NCc3ccco3)c(C)o2)cc1 (stereo unspecified),inactive
17,CCOc1ccc(/C=N/NC(=O)C(O)c2ccccc2)c(O)c1 (stereo unspecified),inactive
18,Cc1cc(C)nc(/N=C(\N)Nc2ccc(C(C)C)cc2)n1,inactive
19,COc1ccccc1Cc1c(-c2ccco2)nc2c(C)cc(Br)cn12,8.91 µM (active)
20,CCOC(=O)N1CCN(S(=O)(=O)c2ccc(C(=O)NNc3nc4c(C)cc(C)cc4s3)cc2)CC1,1.58 µM (active)
21,NC1=NC[C@H](Cc2ccccc2)N1CCCCC1CCCCC1,inactive

row,SMILES,Potency
1,COc1ccc(Br)cc1C(=O)NC(=S)Nc1ccc(CN2CCOCC2)cc1,inactive
2,CC(C)(C)c1ccc(Oc2ccc(N)cn2)cc1,inactive
3,CN(C)CCNC(=O)c1cccc(-c2cnc3c(NC=O)cc(-c4cccs4)cn23)c1,inactive
4,CCCCNCCCOc1cccc(Cl)c1Cl,inactive
5,S=C(Nc1ccccc1)Nc1ccc(OCc2ccc(Cl)cc2Cl)cc1,inactive
6,C=CCOC(=O)C1=C[C@@H](c2ccc3c(c2)OCO3)C[C@@H](OCCCCO)O1,inactive
7,N#Cc1nc(COc2ccc(-c3ccccc3)cc2)oc1NCc1cccnc1,inactive
8,COc1cccc(C(=O)NC2CC3CCCC(C2)N3CC(=O)Nc2ccccc2C(F)(F)F)c1 (stereo unspecified),inactive
9,O=[N+]([O-])c1cc(CN2CCN(c3ccccc3)CC2)c(O)c2ncccc12,11.2 µM (active)
10,COc1ccccc1OCCN1CSC(=S)N(C)C1,11.2 µM (active)
11,CCCC(=O)N1CCCC(c2cc(C(=O)Nc3ccccc3)no2)C1 (stereo unspecified),inactive
12,COc1cc(/C=N/Nc2ccc(Cl)c(C(=O)O)c2)ccc1OC(=O)c1ccco1,inactive
13,CC(=NNC(=O)c1ccncc1)c1ccc(O)cc1O,inactive
14,COc1cc(-c2nnc(SCC(=O)N(Cc3ccccc3)C(C)(C)C)o2)cc(OC)c1OC,inactive
15,CCCCCn1c(=O)c2ccccc2n2c(CCl)nnc12,14.1 µM (active)
16,O=C1CN(C(=O)c2c(F)cccc2F)C(c2ccc(F)cc2)c2cc(Br)ccc2N1 (stereo unspecified),inactive
17,Nc1c(C(=O)NCc2ccccc2)c2nc3ccccc3nc2n1-c1ccc2c(c1)OCO2,inactive
18,O=C(Nc1cccc(Cl)c1)c1ccc2c(c1)SC1=NS(=O)(=O)CCN12,inactive
19,CC1(C(=O)NCc2cccc(C(F)(F)F)c2)CCN1Cc1ccc(-c2ccccc2)o1 (stereo unspecified),inactive
20,c1ccc2c(c1)c1c(c3ccccc32)CN2CCCC2C1 (stereo unspecified),inactive
21,O=C(N/N=C/c1cc([N+](=O)[O-])ccc1O)c1c[nH]c2ccccc12,28.2 µM (active)

row,SMILES,Potency
1,O=C(N/N=C/c1cc(Cl)cc([N+](=O)[O-])c1O)c1cccc(S(=O)(=O)N2CCOCC2)c1,inactive
2,Cc1nn(-c2ccccc2)c2nc(-c3cccs3)cc(C(=O)NN)c12,inactive
3,c1ccc(CNc2nc(-c3ccccn3)nc3ccccc23)cc1,7.94 µM (active)
4,CC(=O)NC(c1cccs1)c1cc([N+](=O)[O-])c2cccnc2c1O (stereo unspecified),11.2 µM (active)
5,Cc1ncc(CO)c(/C=N/NC(=O)c2cccc(S(=O)(=O)N3CCCC3)c2)c1O,inactive
6,CCCCn1c(SCC(=O)Nc2cc(C(F)(F)F)cc(C(F)(F)F)c2)nnc1C(CC)N(C)C (stereo unspecified),inactive
7,Cc1nc(SCc2ccc(C(=O)O)cc2)nc2c1CCCC2,inactive
8,Cc1ccc(C)c(N2CCN(C(=O)CCCCCn3c(=S)[nH]c4ccc(N5CCOCC5)cc4c3=O)CC2)c1,inactive
9,O=C(N/N=C\c1ccc([N+](=O)[O-])s1)c1cncc(Br)c1,10 µM (active)
10,CCCOc1ccc(C(=O)C(CN2CCOCC2)c2ccccc2)cc1 (stereo unspecified),25.1 µM (active)
11,O=S(=O)(Cc1cc(NCc2ccccc2)nc(-c2ccccn2)n1)c1ccccc1,inactive
12,Cc1ccc(C)c(CN2CCC(CNC(=O)Nc3ccc(C)c(C)c3)CC2)c1,inactive
13,CCOC(=O)C1=CCN(S(=O)(=O)c2ccc(C)cc2)C1c1cccc(Cl)c1 (stereo unspecified),inactive
14,CCN(CC)S(=O)(=O)c1ccc(N/N=C/c2cc(OC)ccc2O)nc1,inactive
15,NS(=O)(=O)c1ccc(CCNC(=O)COC(=O)/C=C/c2cc(Br)ccc2F)cc1,inactive
16,COc1ccccc1/C=C1\SC(=S)N(CCC(=O)NC2=NCCS2)C1=O,inactive
17,CCOC(=O)c1c(C)sc2c1N(C(=O)CN(CC)CC)c1cc(Cl)ccc1S2,15.8 µM (active)
18,Cn1c(CO)c(-c2ccccc2)c2cc([N+](=O)[O-])ccc21,inactive
19,Cc1cccc(N=C2NN=C(c3c(C)[nH]c4ccccc34)CS2)c1,25.1 µM (active)
